Test results published in PubChem BioAssay (Tox21).
Unmarked numbers belong to inactive results. Results filed as inconclusive are left out. Where a call stands in place of a potency, no number is given. Activity calls are given as the source filed them. Unless noted, the call rests on the fitted dose curve.

What was measured:
[1] = target: KiSS-1 receptor (Homo sapiens) (UniProt Q969F8); assay: Human kisspeptin (KISS1R) small molecule agonists, calcium flux assay in KISS1R-HEK293 cells (AID 1920064; active means well fitted activation curve with a large enough effect in the repeat runs)
Chain of KiSS-1 receptor (Homo sapiens) (Q969F8 whole entry, looked up): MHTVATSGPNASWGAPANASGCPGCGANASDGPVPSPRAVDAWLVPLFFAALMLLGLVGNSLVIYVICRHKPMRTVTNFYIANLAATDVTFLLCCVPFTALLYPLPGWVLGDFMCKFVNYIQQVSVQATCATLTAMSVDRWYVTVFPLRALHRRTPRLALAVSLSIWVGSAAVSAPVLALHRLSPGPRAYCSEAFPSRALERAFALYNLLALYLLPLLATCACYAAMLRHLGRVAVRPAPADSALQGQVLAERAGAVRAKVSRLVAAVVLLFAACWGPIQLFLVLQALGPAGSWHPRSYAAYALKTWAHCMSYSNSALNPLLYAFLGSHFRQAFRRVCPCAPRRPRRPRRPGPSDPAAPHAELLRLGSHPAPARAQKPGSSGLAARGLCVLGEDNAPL
Outline: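 Cell line: HEK293, stable human KISS1R. Dye loading 1 h at 37 C after 18 h culture. Read: kinetic fluorescence, 480/540 nm, 3 min at 1 s intervals.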

[2] = G protein-coupled receptor (GPCR) small molecule agonists, calcium flux assay: HEK293 wild type cell line counter screen (AID 1920065)
Outline: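 Tox21 10K compounds, 15 concentrations each in triplicate, pin-transferred in DMSO onto dye-loaded cells; kinetic read at 480/540 nm for 3 min, 1 s intervals.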

[3] = target: 5-hydroxytryptamine receptor 2A (Homo sapiens) (UniProt P28223); assay: 5-hydroxytryptamine receptor 2A (HTR2A) small molecule antagonists, cell-based qHTS assay (AID 1963586); further: nearly all actives have a fitted effect of over 45% in size; further: potency means the concentration at half of the fitted maximal effect
Chain of 5-hydroxytryptamine receptor 2A (Homo sapiens) (P28223 whole entry, looked up): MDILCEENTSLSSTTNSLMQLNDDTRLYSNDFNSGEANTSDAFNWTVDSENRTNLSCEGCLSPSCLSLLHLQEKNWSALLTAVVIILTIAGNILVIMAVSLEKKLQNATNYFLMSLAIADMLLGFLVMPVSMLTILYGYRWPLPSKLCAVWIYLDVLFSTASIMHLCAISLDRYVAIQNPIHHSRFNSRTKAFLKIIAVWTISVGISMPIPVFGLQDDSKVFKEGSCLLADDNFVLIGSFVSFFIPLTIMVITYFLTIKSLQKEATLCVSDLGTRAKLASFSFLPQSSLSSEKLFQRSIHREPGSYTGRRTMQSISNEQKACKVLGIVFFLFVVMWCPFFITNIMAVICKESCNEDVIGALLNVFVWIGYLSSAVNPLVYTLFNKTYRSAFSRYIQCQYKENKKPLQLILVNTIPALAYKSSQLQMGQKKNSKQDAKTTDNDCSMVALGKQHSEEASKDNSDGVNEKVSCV
Outline: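 CHO cells stably expressing human HTR2A were plated for 18 h at 37 C, then loaded with calcium dye for 1 h. Compounds were preincubated 5 min at room temperature before DOI (4 nM solution) was added. Kinetic fluorescence was read for 3 min.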

[4] = target: Muscarinic acetylcholine receptor M1 (Homo sapiens) (UniProt P11229); assay: Cholinergic receptor muscarinic 1 (CHRM1) small molecule agonists, cell-based qHTS assay (AID 1963589); further: nearly all actives have a fitted effect of over 35% in size
Chain of Muscarinic acetylcholine receptor M1 (Homo sapiens) (P11229 whole entry, looked up): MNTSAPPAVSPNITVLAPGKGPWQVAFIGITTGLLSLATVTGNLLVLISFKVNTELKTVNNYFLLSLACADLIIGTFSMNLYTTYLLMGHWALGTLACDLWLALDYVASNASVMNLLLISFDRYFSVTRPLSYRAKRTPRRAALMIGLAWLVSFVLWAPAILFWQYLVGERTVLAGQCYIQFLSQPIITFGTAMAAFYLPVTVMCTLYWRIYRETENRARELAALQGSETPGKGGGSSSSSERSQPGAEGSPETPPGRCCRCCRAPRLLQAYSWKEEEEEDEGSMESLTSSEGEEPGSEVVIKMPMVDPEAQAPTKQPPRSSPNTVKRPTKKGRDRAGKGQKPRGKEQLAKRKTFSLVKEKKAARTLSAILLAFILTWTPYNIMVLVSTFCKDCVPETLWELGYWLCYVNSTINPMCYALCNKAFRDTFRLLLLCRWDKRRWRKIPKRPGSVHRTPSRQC
Outline: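 Homogeneous fluorescence calcium flux, agonist mode. Human M1-expressing CHO cells; compound dosed at 15 concentrations, three independent runs; signal sampled every 1 sec.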

[5] = target: Beta-2 adrenergic receptor (Homo sapiens) (UniProt P07550); assay: Adrenergic beta2 receptor (ADRB2) small molecule antagonists, cell-based qHTS assay (AID 1963592); further: nearly all actives have a fitted effect of over 50% in size; further: potency means the concentration at half of the fitted maximal effect
Chain of Beta-2 adrenergic receptor (Homo sapiens) (P07550 whole entry, looked up): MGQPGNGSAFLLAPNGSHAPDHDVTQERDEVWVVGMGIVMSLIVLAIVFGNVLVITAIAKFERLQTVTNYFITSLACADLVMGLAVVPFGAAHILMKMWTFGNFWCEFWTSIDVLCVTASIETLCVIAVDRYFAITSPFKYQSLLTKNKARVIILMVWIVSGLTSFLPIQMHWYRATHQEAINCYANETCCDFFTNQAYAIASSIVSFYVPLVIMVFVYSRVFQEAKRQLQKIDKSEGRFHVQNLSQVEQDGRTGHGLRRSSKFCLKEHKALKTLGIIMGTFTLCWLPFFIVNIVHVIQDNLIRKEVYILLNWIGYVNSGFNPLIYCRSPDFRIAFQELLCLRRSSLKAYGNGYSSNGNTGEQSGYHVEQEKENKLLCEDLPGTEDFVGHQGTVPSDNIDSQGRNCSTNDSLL
Outline: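 Assay format: CHO-ADRB2 cells, 18-20hr seeding at 37C/5% CO2, then compound plus 1nM isoproterenol agonist mix for 0.5hr RT. Homogeneous time-resolved fluorescence cAMP detection after 1hr, expressed as 665/615 nm ratio.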

[6] = p53 small molecule agonists, cell-based qHTS assay with human liver microsomes: qHTS cell viability counter screen (AID 1963579); further: nearly all actives have a fitted effect of over 45% in size
Outline: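 Seed p53RE-bla cells at 4,000 per well; incubate 5 h at 37 C; add compound, human liver microsomes and NADPH; incubate 16 h at 37 C; add CellTiter-Glo; after 30 min at room temperature, read luminescence.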

[7] = p53 small molecule agonists, cell-based qHTS assay: qHTS cell viability counter screen (AID 1963581); further: nearly all actives have a fitted effect of over 45% in size
Outline: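 ATP content measured by luminescence in HCT-116 p53RE-bla cells treated 16 h at 37 C, same wells as the reporter screen.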

[8] = p53 small molecule agonists, cell-based qHTS assay (AID 1963582; active means well fitted activation curve with a large enough effect in the signal ratio in the repeat runs, not every such curve was filed as active; the % refers to the signal ratio; further: potency means the concentration at half of the fitted maximal effect)
Outline: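 16 h compound exposure (37 C) of p53 response element–bla cells, preceded by 5 h recovery at 37 C/5% CO2; read-out via LiveBLAzer B/G FRET substrate, 2 h RT, fluorescence intensity.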

[9] = target: 5-hydroxytryptamine receptor 2A (Homo sapiens) (UniProt P28223); assay: 5-hydroxytryptamine receptor 2A (HTR2A) small molecule agonists, cell-based qHTS assay (AID 1963587); further: nearly all actives have a fitted effect of over 30% in size; further: potency means the concentration at half of the fitted maximal effect
Outline: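 CHO cells stably expressing human HTR2A, plated 18 h, loaded with calcium dye 1 h at 37 C. Agonist mode: compounds added and intracellular calcium fluorescence recorded kinetically for 2 min at 1 sec intervals.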

[10] = target: Muscarinic acetylcholine receptor M1 (Homo sapiens) (UniProt P11229); assay: Cholinergic receptor muscarinic 1 (CHRM1) small molecule antagonists, cell-based qHTS assay (AID 1963588); further: nearly all actives have a fitted effect of over 40% in size
Outline: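 Compounds were tested at 15 concentrations in three independent runs. Dye-loaded CHRM1-CHO cells were exposed 5 min at room temperature before stimulation by acetylcholine added at 50nM. Intracellular calcium was read kinetically on FDSS for 3 min.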

[11] = target: D(2) dopamine receptor (Homo sapiens) (UniProt P14416); assay: Dopamine D2 receptor (DRD2) small molecule agonists, cell-based qHTS assay (AID 1963594); further: nearly all actives have a fitted effect of over 35% in size
Chain of D(2) dopamine receptor (Homo sapiens) (P14416 whole entry, looked up): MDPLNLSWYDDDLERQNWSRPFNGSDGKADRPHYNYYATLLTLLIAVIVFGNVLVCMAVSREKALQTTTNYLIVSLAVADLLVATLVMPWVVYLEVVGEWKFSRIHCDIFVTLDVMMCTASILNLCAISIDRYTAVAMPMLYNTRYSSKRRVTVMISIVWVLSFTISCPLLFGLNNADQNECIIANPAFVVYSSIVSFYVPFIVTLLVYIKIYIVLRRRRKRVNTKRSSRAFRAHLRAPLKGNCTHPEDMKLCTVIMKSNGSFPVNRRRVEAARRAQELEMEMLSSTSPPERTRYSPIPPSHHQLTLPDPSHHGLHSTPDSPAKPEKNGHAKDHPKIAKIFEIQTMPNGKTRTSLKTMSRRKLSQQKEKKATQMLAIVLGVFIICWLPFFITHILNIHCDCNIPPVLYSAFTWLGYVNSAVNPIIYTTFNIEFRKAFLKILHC
Outline: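 HEK293 cells stably expressing human DRD2, pre-treated with PDE inhibitor Ro20-1724 (0.1 mM final) and compound 10 min at room temperature, then stimulated with NKH477 (200nM […]) for 30 min. cAMP read by HTRF (665/620 nm).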

[12] = target: D(2) dopamine receptor (Homo sapiens) (UniProt P14416); assay: Dopamine D2 receptor (DRD2) small molecule antagonists, cell-based qHTS assay (AID 1963595; active means well fitted inhibition curve with a large enough effect in the signal ratio in the repeat runs, with a control signal flat; the % refers to the signal ratio; further: potency means the concentration at half of the fitted maximal effect)
Outline: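 Antagonist mode in DRD2-HEK293 cells: after compound addition with 0.1 mM Ro20-1724, cells received quinpirole (12 nM) and NKH477 (200 nM) for 30 min at room temperature; HTRF cAMP read after 1 h detection.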

[13] = cAMP Responsive Elements (CRE) small molecule agonists, cell-based qHTS assay (AID 1963590)
Outline: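 HEK 293T cells stably bearing CRE-bla were plated at 2,000 cells per well and rested 18 h. Compounds, positive controls or DMSO were added for 3 h at 37 C. LiveBLAzer B/G substrate was then loaded for 2 h at room temperature.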

[14] = p53 small molecule agonists, cell-based qHTS assay with rat liver microsomes (AID 1963578)
Outline: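 Fluorescence from a beta-lactamase reporter under a p53 response element was measured after cells had been incubated 16 h at 37 C with test compound and rat liver microsomes plus NADPH (0.5 mg/mL final each).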

[15] = p53 small molecule agonists, cell-based qHTS assay with rat liver microsomes: qHTS cell viability counter screen (AID 1963580); further: nearly all actives have a fitted effect of over 45% in size
Outline: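 After the beta-lactamase ratio was read, CellTiter-Glo was added to the same wells and luminescence measured at 30 min; cells had been treated 16 h at 37 C with compounds, rat liver microsomes and NADPH (0.5 mg/mL final each).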

[16] = p53 small molecule agonists, cell-based qHTS assay with human liver microsomes (AID 1963577)
Outline: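 Cells carrying a p53-responsive bla reporter were rested 5 h (37 C, 5% CO2) before compound transfer. Human liver microsomes plus NADPH, 0.5 mg/mL final apiece, supplied metabolism during the 16 h 37 C exposure.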

[17] = cAMP Responsive Elements (CRE) small molecule antagonists, cell-based qHTS assay (AID 1963591; active means well fitted inhibition curve with a large enough effect in the signal ratio in the repeat runs, not every such curve was filed as active; the % refers to the signal ratio)
Outline: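 First, CRE-bla HEK293T cells settled 18 h at 37 C. Next, compound and 0.25 uM final NKH477 were applied for 3 h. Last, LiveBLAzer B/G substrate was loaded for 2 h at room temperature.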

SMILES | Potency [1] | Potency [2] | Potency [3] | Potency [4] | Potency [5] | Potency [6] | Potency [7] | Potency [8] | Potency [9] | Potency [10] | Potency [11] | Potency [12] | Potency [13] | Potency [14] | Potency [15] | Potency [16] | Potency [17]
Cc1c(-c2ccc(O)cc2)n(Cc2ccc(OCCN3CCCCCC3)cc2)c2ccc(O)cc12 | inactive | inactive | inactive | inactive | inactive |  |  |  |  |  |  |  |  |  |  |  | 
CCN(CC)CCCC(C)Nc1c2ccc(Cl)cc2nc2ccc(OC)cc12 (stereo not given) | inactive | inactive |  |  |  | inactive | inactive | 19.9 µM (active) |  |  |  |  |  |  |  |  | 
CC(=O)N(C)C |  |  |  | inactive | inactive |  |  |  | inactive | inactive | inactive | inactive |  |  |  |  | 
O=C(O)CCn1c2c(c3ccccc31)C[C@H](NS(=O)(=O)c1ccc(F)cc1)CC2 | inactive | inactive | inactive | inactive | inactive |  |  |  | inactive | inactive | inactive | inactive | inactive |  |  |  | 
COC(=O)[C@H]1[C@H]2C[C@@H]3c4[nH]c5cc(OC)ccc5c4CCN3C[C@H]2C[C@@H](OC(=O)/C=C/c2ccc(O)c(OC)c2)[C@@H]1OC |  | inactive | inactive | inactive |  | inactive | inactive |  | 19 µM (active) | inactive | inactive |  |  | inactive | inactive |  | 
COc1ccc(CCN(C)CCCC(C#N)(c2ccc(OC)c(OC)c2)C(C)C)cc1OC (stereo not given) | inactive | inactive |  |  | inactive | inactive | inactive |  |  |  | inactive |  |  |  | inactive |  | 
O=C1Cc2ccccc2C1 |  |  | inactive | inactive | inactive |  |  |  | inactive | inactive | inactive | inactive |  |  |  |  | 
Cc1ccc2ccc(Cl)cc2n1 | inactive | inactive |  | inactive | inactive | inactive | inactive |  | inactive | inactive | inactive | inactive | inactive | inactive | inactive | inactive | inactive
Cc1cc2c(cc1C(F)(F)F)N(C(=O)Nc1ccc(Oc3cccnc3C)nc1)CC2 | inactive | inactive |  | inactive | 27.7 µM (active) | inactive | inactive |  |  |  | inactive | 6.2 µM (active) |  | inactive | inactive | inactive | 
CNCCCC1c2ccccc2C=Cc2ccccc21 |  | inactive | 7.29 µM (active) | inactive |  | inactive | inactive | inactive | inactive |  | inactive |  | inactive | inactive | inactive | inactive | 
ClC(Cl)Cl | inactive | inactive |  |  | inactive | inactive | inactive | inactive |  |  | inactive | inactive | inactive | inactive |  | inactive | inactive
